Measurements: the supplement of paper PMC9446081
± gives the standard deviation of the averaged measurements.

Columns and labels:
Assay in all cases: relative enzymatic activity vs untreated control (fraction); higher = less inhibition
Conditions in all cases: 100 µM; incubation time: 2 h at 37 C
DNA gyrase = test system: DNA gyrase
Experimental: (§1)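 In vitro enzymatic inhibition assays (ProFoldin kits) for 12 purified essential E. coli enzymes or complexes, each treated with 218 active antibacterial compounds at 100 µM for 2 h at 37°C. Read-outs were fluorescence or absorbance (phosphate detection, dye binding), converted to activity via standard curves and expressed relative to untreated DMSO controls.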

DNA helicase = DNA helicase (UniProt P0ACB1)
Experimental: as §1

DNA ligase = DNA ligase (UniProt B1XA82)
Experimental: as §1

DNA polymerase = DNA polymerase (UniProt P10443)
Experimental: as §1

DNA primase = DNA primase (UniProt P0ABS7)
Experimental: as §1

GlmU = GlmU (UniProt A7ZTU1)
Experimental: as §1

Guanlyate kinase = Guanlyate kinase (UniProt Q0TBG1)
Experimental: as §1

MurA = MurA (UniProt Q3YX52)
Experimental: as §1

MurD = molecular target: T1, MurD (UniProt P14900)
T1 sequence (whole entry): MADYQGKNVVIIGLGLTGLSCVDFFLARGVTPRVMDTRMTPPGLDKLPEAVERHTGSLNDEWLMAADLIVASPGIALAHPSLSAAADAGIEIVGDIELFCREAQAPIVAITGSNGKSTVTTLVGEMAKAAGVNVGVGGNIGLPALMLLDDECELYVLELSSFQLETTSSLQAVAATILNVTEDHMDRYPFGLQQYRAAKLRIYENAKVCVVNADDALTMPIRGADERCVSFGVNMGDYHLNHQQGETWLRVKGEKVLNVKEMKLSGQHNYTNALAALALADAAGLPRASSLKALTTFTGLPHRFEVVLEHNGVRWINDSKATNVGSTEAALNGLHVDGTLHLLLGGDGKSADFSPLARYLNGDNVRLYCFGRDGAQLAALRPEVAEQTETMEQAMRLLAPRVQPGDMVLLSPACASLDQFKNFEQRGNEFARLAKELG
Experimental: as §1

MurF = molecular target: T2, MurF (UniProt P11880)
T2 sequence (whole entry): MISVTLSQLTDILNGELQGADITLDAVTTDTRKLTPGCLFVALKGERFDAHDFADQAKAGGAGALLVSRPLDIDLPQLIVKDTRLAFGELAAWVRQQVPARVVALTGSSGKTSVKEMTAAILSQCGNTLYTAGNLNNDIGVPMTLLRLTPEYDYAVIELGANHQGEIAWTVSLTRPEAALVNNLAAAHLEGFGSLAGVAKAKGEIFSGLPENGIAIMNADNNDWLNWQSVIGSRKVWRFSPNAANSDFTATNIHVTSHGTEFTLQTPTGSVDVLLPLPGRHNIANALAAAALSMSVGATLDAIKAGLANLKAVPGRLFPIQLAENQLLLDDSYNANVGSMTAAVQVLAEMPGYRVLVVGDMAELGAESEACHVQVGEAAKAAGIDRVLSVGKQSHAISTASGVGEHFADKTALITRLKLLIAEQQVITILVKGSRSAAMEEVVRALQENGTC
Experimental: as §1

RNA polymerase = test system: RNA polymerase
Experimental: as §1

Chain of DNA ligase (B1XA82 whole entry): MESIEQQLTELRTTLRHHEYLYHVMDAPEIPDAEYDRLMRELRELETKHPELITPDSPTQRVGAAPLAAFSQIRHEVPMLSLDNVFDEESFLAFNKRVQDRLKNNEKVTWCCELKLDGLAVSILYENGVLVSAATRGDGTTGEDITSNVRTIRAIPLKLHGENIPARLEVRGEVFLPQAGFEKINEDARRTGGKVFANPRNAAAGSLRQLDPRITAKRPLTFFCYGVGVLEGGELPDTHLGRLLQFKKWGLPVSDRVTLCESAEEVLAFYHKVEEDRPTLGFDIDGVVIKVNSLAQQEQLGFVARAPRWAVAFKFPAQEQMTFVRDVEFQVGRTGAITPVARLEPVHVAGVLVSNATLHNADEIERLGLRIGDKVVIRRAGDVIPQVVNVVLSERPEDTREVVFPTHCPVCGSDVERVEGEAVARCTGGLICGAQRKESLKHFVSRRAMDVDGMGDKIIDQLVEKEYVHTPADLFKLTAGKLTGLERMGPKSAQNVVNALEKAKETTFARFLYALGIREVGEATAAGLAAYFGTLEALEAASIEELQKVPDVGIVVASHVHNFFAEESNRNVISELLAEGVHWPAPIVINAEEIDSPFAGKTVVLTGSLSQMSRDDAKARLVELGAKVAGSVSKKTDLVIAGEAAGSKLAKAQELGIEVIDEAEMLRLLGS
Chain of DNA polymerase (P10443 whole entry): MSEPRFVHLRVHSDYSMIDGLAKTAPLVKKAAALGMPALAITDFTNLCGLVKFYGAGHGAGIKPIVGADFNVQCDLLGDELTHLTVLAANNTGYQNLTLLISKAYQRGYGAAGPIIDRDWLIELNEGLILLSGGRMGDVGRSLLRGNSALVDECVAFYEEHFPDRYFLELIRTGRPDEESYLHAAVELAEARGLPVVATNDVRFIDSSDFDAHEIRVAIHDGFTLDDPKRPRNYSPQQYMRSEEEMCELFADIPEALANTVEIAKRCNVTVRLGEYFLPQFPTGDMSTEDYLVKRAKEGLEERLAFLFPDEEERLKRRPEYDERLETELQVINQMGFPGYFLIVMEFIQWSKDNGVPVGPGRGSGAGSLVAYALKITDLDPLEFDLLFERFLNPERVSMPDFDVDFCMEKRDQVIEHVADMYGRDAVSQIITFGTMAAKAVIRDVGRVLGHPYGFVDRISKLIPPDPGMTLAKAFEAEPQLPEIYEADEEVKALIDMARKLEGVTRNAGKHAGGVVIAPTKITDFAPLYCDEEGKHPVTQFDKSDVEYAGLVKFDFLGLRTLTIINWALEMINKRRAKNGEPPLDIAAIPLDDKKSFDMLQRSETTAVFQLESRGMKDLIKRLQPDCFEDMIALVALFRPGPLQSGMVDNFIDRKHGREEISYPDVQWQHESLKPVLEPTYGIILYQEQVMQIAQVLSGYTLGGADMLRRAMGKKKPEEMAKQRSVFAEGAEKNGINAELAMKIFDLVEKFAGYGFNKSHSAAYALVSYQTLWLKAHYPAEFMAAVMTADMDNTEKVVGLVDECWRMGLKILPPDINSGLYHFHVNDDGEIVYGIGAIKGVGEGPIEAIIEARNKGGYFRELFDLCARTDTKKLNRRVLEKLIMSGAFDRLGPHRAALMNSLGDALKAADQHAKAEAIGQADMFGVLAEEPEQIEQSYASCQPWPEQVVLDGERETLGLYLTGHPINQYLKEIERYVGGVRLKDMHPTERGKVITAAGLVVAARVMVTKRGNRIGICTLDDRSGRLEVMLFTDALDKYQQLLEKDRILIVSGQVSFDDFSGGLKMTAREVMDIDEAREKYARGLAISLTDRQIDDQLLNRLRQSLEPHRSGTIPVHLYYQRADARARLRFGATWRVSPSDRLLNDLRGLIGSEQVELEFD
Chain of MurA (Q3YX52 whole entry): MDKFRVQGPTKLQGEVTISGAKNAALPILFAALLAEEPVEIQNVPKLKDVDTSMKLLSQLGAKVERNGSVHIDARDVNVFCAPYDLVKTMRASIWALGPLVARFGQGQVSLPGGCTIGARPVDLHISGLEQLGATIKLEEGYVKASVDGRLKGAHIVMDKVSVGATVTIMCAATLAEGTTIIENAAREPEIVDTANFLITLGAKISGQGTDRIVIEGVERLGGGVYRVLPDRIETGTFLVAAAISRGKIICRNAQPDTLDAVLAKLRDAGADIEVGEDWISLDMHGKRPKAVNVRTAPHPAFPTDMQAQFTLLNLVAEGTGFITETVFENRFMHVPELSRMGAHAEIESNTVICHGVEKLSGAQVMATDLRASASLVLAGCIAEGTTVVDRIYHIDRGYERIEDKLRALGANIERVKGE
Chain of Guanlyate kinase (Q0TBG1 whole entry): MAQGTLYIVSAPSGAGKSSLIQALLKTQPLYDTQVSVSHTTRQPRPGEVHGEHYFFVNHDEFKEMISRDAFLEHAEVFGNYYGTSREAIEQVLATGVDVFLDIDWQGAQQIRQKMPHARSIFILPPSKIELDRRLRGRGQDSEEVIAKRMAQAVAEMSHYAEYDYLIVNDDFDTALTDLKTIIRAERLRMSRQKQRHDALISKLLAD
Chain of GlmU (A7ZTU1 whole entry, looked up): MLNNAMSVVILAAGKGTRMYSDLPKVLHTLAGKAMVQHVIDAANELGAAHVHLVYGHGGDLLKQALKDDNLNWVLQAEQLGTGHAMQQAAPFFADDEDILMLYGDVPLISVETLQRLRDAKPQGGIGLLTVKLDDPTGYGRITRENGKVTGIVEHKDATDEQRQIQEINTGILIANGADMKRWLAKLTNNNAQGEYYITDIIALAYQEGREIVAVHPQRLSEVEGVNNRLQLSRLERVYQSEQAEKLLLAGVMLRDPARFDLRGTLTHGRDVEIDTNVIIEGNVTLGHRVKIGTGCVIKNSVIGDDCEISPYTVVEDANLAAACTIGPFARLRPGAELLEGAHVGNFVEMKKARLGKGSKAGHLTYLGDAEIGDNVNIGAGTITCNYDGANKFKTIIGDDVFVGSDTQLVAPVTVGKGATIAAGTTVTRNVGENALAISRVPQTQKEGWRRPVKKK
Chain of DNA primase (P0ABS7 whole entry): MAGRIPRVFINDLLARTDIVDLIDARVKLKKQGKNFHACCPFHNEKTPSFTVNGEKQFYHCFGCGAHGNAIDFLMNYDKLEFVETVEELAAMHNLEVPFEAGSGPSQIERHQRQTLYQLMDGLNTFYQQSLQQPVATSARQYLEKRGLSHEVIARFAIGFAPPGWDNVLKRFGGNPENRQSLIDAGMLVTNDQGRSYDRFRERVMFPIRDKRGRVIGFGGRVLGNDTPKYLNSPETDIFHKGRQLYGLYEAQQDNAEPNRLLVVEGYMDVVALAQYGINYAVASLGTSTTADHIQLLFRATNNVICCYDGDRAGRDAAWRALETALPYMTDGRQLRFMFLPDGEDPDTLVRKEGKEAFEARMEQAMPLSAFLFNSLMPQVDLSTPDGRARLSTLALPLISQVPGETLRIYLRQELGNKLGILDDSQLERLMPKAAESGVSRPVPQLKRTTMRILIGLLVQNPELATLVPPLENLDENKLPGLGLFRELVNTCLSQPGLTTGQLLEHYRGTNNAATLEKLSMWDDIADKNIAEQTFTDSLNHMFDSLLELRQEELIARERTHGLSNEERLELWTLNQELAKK
Chain of DNA helicase (P0ACB1 whole entry): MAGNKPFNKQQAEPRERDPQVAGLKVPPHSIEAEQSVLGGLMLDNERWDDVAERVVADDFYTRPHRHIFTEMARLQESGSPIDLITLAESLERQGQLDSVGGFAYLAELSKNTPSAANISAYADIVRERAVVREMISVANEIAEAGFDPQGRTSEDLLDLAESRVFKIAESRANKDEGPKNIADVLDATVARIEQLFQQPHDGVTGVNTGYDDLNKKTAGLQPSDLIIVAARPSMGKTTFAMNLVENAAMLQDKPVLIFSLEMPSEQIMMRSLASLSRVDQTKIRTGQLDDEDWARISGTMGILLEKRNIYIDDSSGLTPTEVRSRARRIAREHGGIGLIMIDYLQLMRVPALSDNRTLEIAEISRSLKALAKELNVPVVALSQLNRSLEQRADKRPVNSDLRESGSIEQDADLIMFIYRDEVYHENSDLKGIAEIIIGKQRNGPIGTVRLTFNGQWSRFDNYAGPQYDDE

Structure (SMILES)	relative enzymatic activity (DNA gyrase)	relative enzymatic activity (DNA helicase)	relative enzymatic activity (DNA ligase)	relative enzymatic activity (DNA polymerase)	relative enzymatic activity (DNA primase)	relative enzymatic activity (GlmU)	relative enzymatic activity (Guanlyate kinase)	relative enzymatic activity (MurA)	relative enzymatic activity (MurD)	relative enzymatic activity (MurF)	relative enzymatic activity (RNA polymerase)
N[C@@H](C(=O)N[C@@H]1C(=O)N2C(C(=O)O)=C(Cl)CC[C@H]12)c1ccccc1	0.732 ± 0.43	0.524 ± 0.089	0.931 ± 0.12	1.03 ± 0.087	0.831 ± 0.025	1 ± 0.036	0.943 ± 0.061	0.582 ± 0.21	0.603 ± 0.4	0.963 ± 0.22	0.811 ± 0.13
Cn1sccc1=O	0.437 ± 0.62	0.607 ± 0.19	1 ± 0.053	1 ± 0.17	0.8591 ± 0.0028	0.622 ± 0.045	0.903 ± 0.084	0.0867 ± 0.0083	0.579 ± 0.4	0.968 ± 0.27	0.847 ± 0.097
CO/N=C(\C(=O)N[C@@H]1C(=O)N2C(C(=O)O)=C(C)CS[C@H]12)c1csc(N)n1	0.614 ± 0.47	0.628 ± 0.2	0.904 ± 0.086	0.906 ± 0.062	0.822 ± 0.035	1.018 ± 0.0077	0.836 ± 0.015	0.479 ± 0.18	0.613 ± 0.43	0.979 ± 0.21	0.826 ± 0.098
COC1C=COC2(C)Oc3c(C)c(O)c4c(O)c(c5c(nc6cc(C)ccn65)c4c3C2=O)NC(=O)C(C)=CC=CC(C)C(O)C(C)C(O)C(C)C(OC(C)=O)C1C (stereo unspecified)	0.733 ± 0.23	0.703 ± 0.32	1.12 ± 0.24	1.11 ± 0.24	0.8 ± 0.047	0.746 ± 0.032	0.583 ± 0.0086	0.423 ± 0.046	0.417 ± 0.28	0.788 ± 0.15	0.106 ± 0.0026
CC[C@H]1OC(=O)[C@H](C)[C@@H](O[C@H]2C[C@@](C)(OC)[C@@H](O)[C@H](C)O2)[C@H](C)[C@@H](O[C@@H]2O[C@H](C)C[C@H](N(C)C)[C@H]2O)[C@](C)(OC)C[C@@H](C)C(=O)[C@H](C)[C@@H](O)[C@]1(C)O	0.647 ± 0.56	0.732 ± 0.33	0.901 ± 0.15	1.15 ± 0.22	0.831 ± 0.025	1.03 ± 0.0049	0.97 ± 0.048	0.856 ± 0.12	0.58 ± 0.37	0.942 ± 0.24	0.862 ± 0.13
COc1ccc2c(c1OC)C(=O)OC2C1c2c(cc3c(c2OC)OCO3)CCN1C.Cl (stereo unspecified)	0.0862 ± 0.019	0.249 ± 0.016	1.11 ± 0.17	1.36 ± 0.47	0.947 ± 0.42	1.123 ± 0.0013	1.12 ± 0.066	0.417 ± 0.096	0.684 ± 0.53	0.967 ± 0.19	0.914 ± 0.045
CON=C1CN(c2nc3c(cc2F)c(=O)c(C(=O)O)cn3C2CC2)CC1CN.CS(=O)(=O)O (stereo unspecified)	0.058 ± 0.082	0.479 ± 0.14	1.09 ± 0.24	1.26 ± 0.31	0.805 ± 0.059	0.919 ± 0.027	0.856 ± 0.23	0.4853 ± 0.00068	0.503 ± 0.35	0.919 ± 0.19	0.88 ± 0.012
COC1(NC(=O)CSCC#N)C(=O)N2C(C(=O)[O-])=C(CSc3nnnn3C)CSC21.[Na+] (stereo unspecified)	0.762 ± 0.27	0.259 ± 0.32	1.42 ± 0.28	1.16 ± 0.3	0.669 ± 0.18	1.12 ± 0.035	0.746 ± 0.076	0.167 ± 0.022	0.706 ± 0.47	1.01 ± 0.2	0.839 ± 0.031
CCC(C)CCCCC(=O)NC(CCN)C(=O)NC(C(=O)NC(CCN)C(=O)NC1CCNC(=O)C(C(C)O)NC(=O)C(CCN)NC(=O)C(CCN)NC(=O)C(CC(C)C)NC(=O)C(Cc2ccccc2)NC(=O)C(CCN)NC1=O)C(C)O.O=S(=O)(O)O (stereo unspecified)	1.09 ± 0.019	0.653 ± 0.23	0.982 ± 0.031	1.36 ± 0.48	0.688 ± 0.15	1.037 ± 0.0054	0.9729 ± 0.0096	0.649 ± 0.024	0.639 ± 0.43	0.894 ± 0.25	0.892 ± 0.046
COC1=C(OC)C(=O)C(CCCCCCCCCC[P+](c2ccccc2)(c2ccccc2)c2ccccc2)=C(C)C1=O	≤ 0	0.0205 ± 0.0027	0.705 ± 0.021	0.0027 ± 0.0017	≤ 0	0.155 ± 0.019	≤ 0	0.021 ± 0.0015	0.162 ± 0.074	0.211 ± 0.023	0.0008799 ± 4.6e-06
CCCCCCCCCCCCC[N+](C)(C)Cc1ccccc1.O.[Cl-]	0.0515 ± 0.073	0.0193 ± 0.00021	0.811 ± 0.32	0.208 ± 0.0053	0.482 ± 0.019	0.157 ± 0.036	0.171 ± 0.062	0.051 ± 0.015	0.115 ± 0.035	0.102 ± 0.021	0.32 ± 0.068
C[C@H]1c2cccc(O)c2C(=O)C2=C(O)[C@]3(O)C(=O)[C@@H](C(N)=O)C(=O)[C@@H](N(C)C)[C@@H]3[C@@H](O)[C@@H]21	0.782 ± 0.34	0.508 ± 0.05	0.954 ± 0.14	1.17 ± 0.29	0.8317 ± 0.0057	0.934 ± 0.018	0.958 ± 0.081	0.673 ± 0.19	0.601 ± 0.41	0.937 ± 0.26	0.882 ± 0.078
CCn1cc(C(=O)O)c(=O)c2cc(F)c(N3CCN(C(=S)Nc4cc(C(F)(F)F)ccc4Cl)CC3)cc21	0.0352 ± 0.05	0.303 ± 0.029	0.85 ± 0.036	0.51 ± 0.72	1.49 ± 0.75	1.03 ± 0.024	0.915 ± 0.081	0.654 ± 0.18	0.629 ± 0.41	0.996 ± 0.24	1.17 ± 0.075
NCC[C@H](O)C(=O)N[C@@H]1C[C@H](N)[C@@H](O[C@H]2O[C@H](CN)[C@@H](O)[C@H](O)[C@H]2O)[C@H](O)[C@H]1O[C@H]1O[C@H](CO)[C@@H](O)[C@H](N)[C@H]1O	0.228 ± 0.0032	0.0994 ± 0.0019	0.871 ± 0.16	0.863 ± 0.26	0.508 ± 0.14	0.9473 ± 0.0079	0.438 ± 0.056	0.326 ± 0.1	0.608 ± 0.42	0.979 ± 0.24	0.699 ± 0.083
CON=C(C(=O)N[C@@H]1C(=O)N2C(C(=O)O)=C(CSc3nc(=O)c(O)nn3C)CS[C@H]12)c1csc(N)n1	0.722 ± 0.42	0.448 ± 0.015	0.961 ± 0.042	1.05 ± 0.24	0.8 ± 0.022	0.861 ± 0.055	0.984 ± 0.11	0.0646 ± 0.0061	0.568 ± 0.39	0.955 ± 0.25	0.524 ± 0.35
O=c1[nH]cc(F)c(=O)[nH]1	0.73 ± 0.39	0.568 ± 0.12	0.9871 ± 0.0093	0.593 ± 0.47	0.852 ± 0.023	0.981 ± 0.051	0.86 ± 0.071	0.673 ± 0.18	0.572 ± 0.36	0.972 ± 0.2	0.688 ± 0.065
Cc1nnc(SCC2=C(C(=O)[O-])N3C(=O)C(NC(=O)Cn4cnnn4)C3SC2)s1.[Na+] (stereo unspecified)	1.26 ± 0.15	0.672 ± 0.26		1.45 ± 0.57	0.707 ± 0.18	0.951 ± 0.036	1.13 ± 0.052	0.255 ± 0.063	0.612 ± 0.43	0.89 ± 0.17	0.961 ± 0.05
